Test results published in PubChem BioAssay (Tox21).
Records with an inconclusive call do not appear. A number with no mark means an inactive call. Active and inactive are the calls of the source. Calls come from the whole dose curve.
% is set by controls: 0 for no effect and ±100 for the full control effect.

What follows are compounds tested against Beta-2 adrenergic receptor (Homo sapiens) (UniProt P07550) (assay: Adrenergic beta2 receptor (ADRB2) small molecule agonists, cell-based qHTS assay (AID 1963593)). Details: CHO-ADRB2 cells, cAMP HTRF, 30 min; series mostly up to 92.4 µM; activation: at the top concentration.
Beta-2 adrenergic receptor (Homo sapiens), sequence (P07550 whole entry, looked up): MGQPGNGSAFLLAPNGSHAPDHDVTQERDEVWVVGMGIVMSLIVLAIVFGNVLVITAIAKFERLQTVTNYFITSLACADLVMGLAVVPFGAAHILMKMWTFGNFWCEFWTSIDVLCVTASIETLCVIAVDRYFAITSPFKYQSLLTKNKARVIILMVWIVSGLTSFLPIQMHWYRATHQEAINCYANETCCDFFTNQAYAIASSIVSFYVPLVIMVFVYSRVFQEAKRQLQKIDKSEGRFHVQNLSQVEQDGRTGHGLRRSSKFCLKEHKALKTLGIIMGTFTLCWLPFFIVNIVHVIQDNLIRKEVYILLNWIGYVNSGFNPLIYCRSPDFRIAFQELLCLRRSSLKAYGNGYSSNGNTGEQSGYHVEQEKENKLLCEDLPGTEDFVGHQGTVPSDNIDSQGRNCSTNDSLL
Text: National Center for Advancing Translational Sciences [NCATS]
Division of Preclinical Innovation [DPI]
U.S. Environmental Protection Agency [EPA]
National Institutes of Environmental Health Sciences [NIEHS]
National Toxicology Program [NTP]
U.S. Food and Drug Administration [FDA]
Beta adrenergic receptors (Beta-ARs) belong to the G-protein coupled receptor (GPCR) superfamily, includes three subtypes - beta1, beta2, and beta3. Beta1-AR is the predominant receptor subtype expressed in the heart, and beta2-AR is expressed in the kidney, lung, blood vessel and in the heart, and beta3 is found in the adipocytes. Beta1 and 2 ARs couple to Gs protein and elevate cyclic adenosine mono phosphate (cAMP), which activates protein kinase A and leads to the downstream signaling responsible for the physiological actions. Beta-AR agonists or antagonists are the most prescribed therapeutic agents for heart failure and asthma, and these were one of the first target receptors for the rational drug design. Tox21 10K compound library was screened using the cAMP-Gs dynamic assay (Cisbio Bioassays, Shelton, CT) to identify agonists/antagonists of the Gs-coupled human adrenergic, beta2 receptor (ADRB2) in the CHO-ADRB2 cell line (Codex BioSolutions, Inc. Gaithersburg, MD), which stably over-expresses ADRB2. The principle of cAMP-Gs dynamic assay is based on HTRF technology, which facilitates the fluorescence resonance energy transfer (FRET) between donor Europium cryptate and acceptor d2-labeled cAMP. The cAMP generated within cells competes with the red acceptor, d2-labled cAMP, for binding to the monoclonal anti-cAMP-cryptate (Europium donor). An increase in intracellular cAMP leads to the disruption of FRET signal, and the signal is inversely proportional to the cAMP concentration. Isoproterenol HCl (Sigma-Aldrich, St. Louis, MO) was used as a positive control in the screening.
Tox21 Assay Protocol Summary:
CHO-ADRB2 cells were dispensed at 1,000/well in 4uL assay medium into white/solid 1536-well plates (Greiner Bio-One North America Inc., Monroe, NC) using a Multidrop Combi dispenser (ThermoFisher Scientific, Waltham, MA). The assay plates were incubated at 37C and 5% CO2 for an overnight (18-20hr). Then positive control and test compounds dissolved in DMSO were transferred to the assay plates at 23nL using a Pintool station (Wako, San Diego, CA). Following the compound and positive control transfer, 1uL stimulation mix containing 100uM IBMX and 25uM Ro-20-1724 was added to each well of the assay plates using BioRAPTR Flying Reagent Dispenser (FRD, Beckman Coulter, Brea, CA). The assay plates were incubated at room temperature for 0.5hr. Then 2.5ul each d2-labled cAMP and anti-cAMP-cryptate solutions were added separately to each well of the assay plates using an FRD and the assay plates were incubated at room temperature for 1hr.
For `O=c1c2ccccc2c(=O)c2c1cc(Cl)c1[nH]c3c([nH]c12)c(Cl)cc1c(=O)c2ccccc2c(=O)c13`, the “activation” value was -4.51%. With `Cc1ccc(N=C=O)cc1N=C=O` the “activation” value was 26%. For `O=C(NC(=O)c1ccccc1Cl)Nc1ccc(OC(F)(F)F)cc1`, the “activation” value was -24.3%. In the case of `c1ccc(Nc2ccc3ccccc3c2)cc1`, the “activation” value is reported as -29.5%. For `ClC1C(Cl)C(Cl)C(Cl)C(Cl)C1Cl` (stereo not given), the Potency was “inactive”. With `CCC(=O)c1ccccc1` the “activation” value was 3.41%. With `COc1cc(OC)nc(NC(=O)NS(=O)(=O)c2ncccc2C(=O)N(C)C)n1` the “activation” value was 0.365%. In the case of `CN=C=S`, the “activation” value is reported as 15.6%. In the case of `CNc1cnn(-c2cccc(C(F)(F)F)c2)c(=O)c1Cl`, the “activation” value is reported as 0.737%. In the case of `OC(O)C(Cl)(Cl)Cl`, the “activation” value is reported as -5.73% [at 42.5 µM]. For `NNC(=S)NN`, the Potency was “inactive”. For `CN(C)C(=O)Nc1ccc(Cl)cc1`, the “activation” value was -1.53%. For `O=C(O)C(Cl)Cl`, the Potency was “inactive”. For `Cc1ccccc1O`, the “activation” value was 2.08%. In the case of `Cc1ccc([N+](=O)[O-])cc1`, the Potency is reported as “inactive”. `N#CC(Br)Br` was tested, and the “activation” value was 11.7%. For `CN(C)c1nc(=O)n(C2CCCCC2)c(=O)n1C`, the “activation” value was -21.4%. `CCNc1nc(NC(C)C)nc(OC)n1` was tested, and the “activation” value was -3.67%. `CCCC[n+]1ccc(C)cc1` was tested, and the Potency was “inactive”. For `CCC(Br)(CC)C(=O)NC(N)=O`, the “activation” value was 16.5%. In the case of `C[N+](C)(C)CC(=O)[O-]`, the Potency is reported as “inactive”. `Cc1ccc([N+](=O)[O-])cc1C` was tested, and the “activation” value was -22.8%. With `c1ccc(OP(Oc2ccccc2)Oc2ccccc2)cc1` the Potency was “inactive”. `O=C(O)c1nc(Cl)ccc1Cl` was tested, and the Potency was “inactive”. In the case of `CCCCOP(=O)(CCCC)OCCCC`, the “activation” value is reported as 19.3%. `O=C1C2CC=CCC2C(=O)N1SC(Cl)(Cl)Cl` (stereo not given) was tested, and the “activation” value was -3.99%. With `CCCCCCCCCCCC(=O)O` the Potency was “inactive”. With `CC1C=[C-]C=C1.[C-]#[O+].[C-]#[O+].[C-]#[O+].[Mn]` the “activation” value was 13.5%. `CCC/C=N/O` was tested, and the “activation” value was -24.7%. For `CNC(=O)Oc1cccc2c1OC(C)(C)C2`, the “activation” value was 8.78%. `CCCC1COC(Cn2cncn2)(c2ccc(Cl)cc2Cl)O1` (stereo not given) was tested, and the “activation” value was -23.3%. For `CCCCCCCCOC(=O)c1ccc(C(=O)OCCCCCCCC)c(C(=O)OCCCCCCCC)c1`, the “activation” value was 6.67%. For `COC(C)(C)CCCC(C)C/C=C/C(C)=C/C(=O)OC(C)C` (stereo not given), the “activation” value was 5.05%. In the case of `Nc1ccc(Cl)cc1`, the “activation” value is reported as 9.28%. `N#CCNCC#N` was tested, and the “activation” value was -9.56%. For `ClCc1cccnc1`, the “activation” value was 5.36%. With `O=c1[nH]c2ccccc2c(=O)o1` the Potency was “inactive”. In the case of `Sc1ccccc1Cl`, the “activation” value is reported as 8.91% [at 42.5 µM]. `O=c1nc(O)n(Cl)c(=O)n1Cl` was tested, and the Potency was “inactive”. With `O=C(O)c1ccccn1` the “activation” value was 19.5% [at 42.5 µM].
